The results in this text go back to PubChem BioAssay (NCATS).

The term AC50 denotes the concentration at which the activity in the assay is half-maximal.

For assay [1] the following is noted: Ebola virus entry assay, green fluorescence channel.
The conditions of assay [2]: Ebola virus entry assay, blue channel fluorescence.
For assay [3] the following is noted: Ebola virus entry assay, ratio channel.
The conditions of assay [4]: Ebola virus entry assay, green channel fluorescence.
For assay [5] the following is noted: Ebola virus entry assay, reporter ratio channel; Channel type: primary.
For assay [6] the following is noted: Ebola virus entry assay, blue channel (ratio component).

Values without a mark were called inactive. For part of these data: Potency and affinity values are given separately. The source made the active and inactive calls. No rule for the calls is given here.
For efficacy in this document: 0% is about no effect.

On to `CC(=O)N[C@H]1[C@H]([C@H](O)[C@H](O)CO)OC(C(=O)O)=C[C@@H]1N=C(N)N`, for which, in assay [1], the efficacy is -18.6%. Also, the AC50 in assay [2] is 2.82 µM (active). The outcome in assay [3], in assay [4], in assay [5] and in assay [6] was inactive.
Turning to `CC(NC(CCc1ccccc1)C(=O)O)C(=O)N1C(=O)N(C)CC1C(=O)O` (configuration not stated), the efficacy in assay [1] is -14.7%. The result in assay [2], in assay [3], in assay [4], in assay [5] and in assay [6] was inactive.
Turning to `OCC(CO)N[C@H]1C[C@](O)(CO)[C@@H](O)[C@H](O)[C@H]1O`, the efficacy in assay [1] was -14.7%. Further, the molecule was classed as inactive in assay [2], in assay [3], in assay [4], in assay [5] and in assay [6].
Regarding `C#C[C@]1(O)CC[C@H]2[C@@H]3CCc4cc(OC)ccc4[C@H]3CC[C@@]21C`, the efficacy in assay [1] is 19%. Moreover, the molecule was called inactive in assay [2], in assay [4] and in assay [6]. Further, the AC50 in assay [3] and in assay [5] was 2.82 µM (active) throughout.
Regarding `O=S1(=O)OC(c2ccc(O)cc2)(c2ccc(O)cc2)c2ccccc21`, the efficacy in assay [1] was 19.3%. The result in assay [2], in assay [3], in assay [4], in assay [5] and in assay [6] was inactive.
Consider `CC1(C)CCC(C)(C)c2cc(NC(=O)c3ccc(C(=O)O)cc3)ccc21`, for which the efficacy in assay [1] was 21.8%. The outcome in assay [2], in assay [3], in assay [4], in assay [5] and in assay [6] was inactive.
On to `CC(C)CCCC(C)N` (configuration not stated), for which the efficacy in assay [1] is -16.5%. Moreover, the call in assay [2], in assay [3], in assay [4], in assay [5] and in assay [6] was inactive.
Consider `Cl/C(=C\n1cncn1)c1ccc(Cl)cc1Cl`, for which the efficacy in assay [1] is -16.7%. Also, the outcome in assay [2], in assay [3], in assay [4], in assay [5] and in assay [6] was inactive.
Turning to `CCCCN(CCN(CCCC)C(=O)N1CCOCC1)C(=O)N1CCOCC1`, the efficacy in assay [1] is 15.6%. Also, the molecule was classed as inactive in assay [2], in assay [3], in assay [4], in assay [5] and in assay [6].
As to `CCC(=O)Nc1ccc(O)cc1`, the efficacy in assay [1] is -18.3%. In addition, the result in assay [2], in assay [3], in assay [4], in assay [5] and in assay [6] was inactive.
For the molecule `CCCCCCCC/C=C\CCCCCCCCN`, in assay [1], the efficacy is 12.8%. Moreover, the result in assay [2], in assay [3], in assay [4], in assay [5] and in assay [6] was inactive.
Turning to `O=[N+]([O-])c1nccn1CO[C@@H](CO)[C@H](O)CO`, in assay [1], the efficacy was -11.8%. For the same molecule, the result in assay [2], in assay [3], in assay [4], in assay [5] and in assay [6] was inactive.
`O=C(O)CCC(=O)c1ccc(-c2ccccc2)cc1`: the efficacy in assay [1] is 17.7%. For the same molecule, the call in assay [2], in assay [3], in assay [4], in assay [5] and in assay [6] was inactive.
Take `OCc1ccccc1O`: in assay [1], the efficacy is -17.7%. The outcome in assay [2], in assay [3], in assay [4], in assay [5] and in assay [6] was inactive.
Turning to `CCCCCCCCCCCCCCC[C@H](O)[C@@H](N)CO`, in assay [1], the efficacy is 25.9%. Moreover, the outcome in assay [2], in assay [3], in assay [4], in assay [5] and in assay [6] was inactive.
In the case of `Cc1ccc(O)cc1`, the efficacy in assay [1] is -17.7%. Further, the result in assay [2], in assay [3], in assay [4], in assay [5] and in assay [6] was inactive.
As to `CCCCCN(CCCCC)C(=O)C(CCC(=O)O)NC(=O)c1ccc(Cl)c(Cl)c1` (configuration not stated), the efficacy in assay [1] is 12.6%. The molecule was called inactive in assay [2], in assay [3], in assay [4], in assay [5] and in assay [6].
`C=Cc1c(C)c2cc3[nH]c(cc4nc(cc5nc(cc1[nH]2)C(C)=C5CCC(=O)O)C(CCC(=O)O)=C4C)c(C)c3C=C`: the efficacy in assay [1] was 15.1%. In addition, the result in assay [2], in assay [3], in assay [4], in assay [5] and in assay [6] was inactive.
Take `O=c1[nH]c2ccccc2c(=O)n1CCCl`: the efficacy in assay [1] is -18.7%. Besides, the call in assay [2], in assay [3], in assay [4], in assay [5] and in assay [6] was inactive.
Consider `CC1(C)O[C@@H]2C[C@H]3[C@@H]4C[C@H](F)C5=CC(=O)CC[C@]5(C)[C@H]4[C@@H](O)C[C@]3(C)[C@]2(C(=O)CO)O1`, for which, in assay [1], the efficacy was 23.9%. Besides, the call in assay [2], in assay [3], in assay [4], in assay [5] and in assay [6] was inactive.
For `Cc1ccc(=O)n(-c2ccccc2)c1`, in assay [1], the efficacy was -13.1%. Besides, the call in assay [2], in assay [3], in assay [4], in assay [5] and in assay [6] was inactive.
On to `CCOC(=O)c1ccc(C#Cc2ccc3c(c2)C(C)(C)CCS3)nc1`, for which the efficacy in assay [1] is 24%. For the same molecule, the outcome in assay [2], in assay [3], in assay [4], in assay [5] and in assay [6] was inactive.
In the case of `CN1[C@@H]2CC[C@H]1CC(OC(=O)c1c[nH]c3ccccc13)C2` (some centres not stated), the efficacy in assay [1] is 45%. The result in assay [2], in assay [3], in assay [4] and in assay [6] was inactive. Further, the AC50 in assay [5] is 39.8 µM (active).
Consider `CC1(C)CO[C@@H](CC(=O)O)CN1`, for which the efficacy in assay [1] was -12.4%. Also, the call in assay [2], in assay [3], in assay [4], in assay [5] and in assay [6] was inactive.
Regarding `CC1(C)OC[C@@H](COC(=O)CCc2ccc(OC[C@@H](O)CNCCNC(=O)N3CCOCC3)cc2)O1`, the efficacy in assay [1] was -15.7%. The result in assay [2], in assay [3], in assay [4], in assay [5] and in assay [6] was inactive.
Take `CC(C)(C)C(=O)NCCCC(=O)O`: the efficacy in assay [1] was -17.8%. Also, the call in assay [2], in assay [3], in assay [4], in assay [5] and in assay [6] was inactive.
As to `O=C(O)Cc1ccc2c(c1)C(=O)c1ccccc1CO2`, the efficacy in assay [1] is 17%. Further, the molecule was called inactive in assay [2], in assay [3], in assay [4], in assay [5] and in assay [6].
